In the supplement of paper PMC10981050:
“And” between values parts separate entries of the source, which are not always exact repeats. Equal values may be shown once. Where a name gives a salt, the structure may show the parent alone.

Assays:
Test in all cases: cell viability relative to vehicle control; higher = less cytotoxic
Conditions in all cases: 10 µM
K562 = test system: K562
In short: (§1)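 CRISPR-edited SRSF2 P95 mutant and isogenic wild-type clones of four leukaemia lines were screened against Selleck bioactive, kinase and epigenetic probe libraries, with identity-inconsistent compounds removed. Compounds were acoustically dispensed into 384-well plates at a single 10 µM dose, with 2000 cells in 50 µL medium per well. After 48 h, supernatant was removed and CellTiter-Glo luminescence was read. Viability was expressed as percent of the on-plate DMSO vehicle control, analysed in Genedata Screener.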

MARIMO = test system: MARIMO
In short: as §1

MOLM14 = test system: MOLM14
In short: as §1

OCI-AML2 = test system: OCI-AML2
In short: as §1

| SMILES | cell viability (K562; SRSF2 genotype: SRSF2 P95H/wt) | cell viability (K562; SRSF2 genotype: SRSF2 wt/wt) | cell viability (MARIMO; SRSF2 genotype: SRSF2 P95H/wt) | cell viability (MARIMO; SRSF2 genotype: SRSF2 wt/wt) | cell viability (MOLM14; SRSF2 genotype: SRSF2 P95H/wt) | cell viability (MOLM14; SRSF2 genotype: SRSF2 wt/wt) | cell viability (OCI-AML2; SRSF2 genotype: P95H/wt) | cell viability (OCI-AML2; SRSF2 genotype: wt/wt) |
| --- | --- | --- | --- | --- | --- | --- | --- | --- |
| C=CC(=O)N[C@H]1CCOC[C@H]1Nc1ncc2cc(-c3c(Cl)c(OC)cc(OC)c3Cl)ccc2n1 | 78.2% and 81.3% | 80.2% | 85.8% | 90.5% | 78.8% | 79.8% | 66.8% | 72.7% |
| CCN(CC)CCOC(=O)C(c1ccccc1)c1ccccc1 [Adiphenine HCl] | 97.9% and 89.7% | 85.9% | 85.1% | 96.3% | 89% | 94.3% | 92.4% | 81.1% |
| N#Cc1c(N)nc(NC2CC2)nc1N [Dicyclanil] | 96.3% and 102% | 105% | 94.5% | 105% | 104% | 102% | 107% | 99.9% |
| NCCCCCNCC12CC3CC(CC(C3)C1)C2 [IEM 1754 dihydrobroMide] | 102% and 104% | 95% | 104% | 105% | 103% | 102% | 91.4% | 100% |
| O=C(/C=C/c1ccc(O)cc1)c1ccc(O)cc1O [Isoliquiritigenin] | 86.2% and 94.8% | 84.4% | 83.3% | 98.4% | 53.5% | 74.7% | 89% | 98% |
| CCN(CC)CCNC(=O)c1c(C)[nH]c(/C=C2\C(=O)Nc3ccc(-c4csc(-c5ccccc5)n4)cc32)c1C [Amcasertib (BBI503)] | 0.84% and 1.26% | 0.76% | 66.4% | 43.4% | 4.21% | 8.87% | 4.03% | 26% |
| COc1cccc2c1c(O)c(C(=O)N(C)c1ccc(C(F)(F)F)cc1)c(=O)n2C [Tasquinimod] | 108% and 106% | 99.1% | 109% | 116% | 106% | 106% | 101% | 110% |
| C=C(C)[C@@H]1CCC2=CC(=O)C[C@@H](C)[C@]2(C)C1 [Nootkatone] | 104% and 105% | 107% | 100% | 95.4% | 105% | 103% | 107% | 103% |
| OCC(CO)N[C@H]1C[C@](O)(CO)[C@@H](O)[C@H](O)[C@H]1O [Voglibose] | 96.2% and 91.4% | 96.6% | 98.1% | 104% | 99.7% | 97.5% | 92.3% | 109% |
| O=C(/C=C/c1ccc(O)c(O)c1)O[C@@H]1C[C@](O)(C(=O)O)C[C@@H](O)[C@H]1O [Chlorogenic acid] | 102% and 109% | 99.4% | 99.4% | 108% | 104% | 102% | 99% | 102% |
| O=C(COc1cccc2c(=O)[nH]ccc12)c1ccccc1 | 89.7% and 93.9% | 98.9% | 94.6% | 88.4% | 102% | 98.5% | 88% | 84.1% |
| COc1ncc(-c2ccc3nccc(-c4ccnnc4)c3c2)cc1NS(=O)(=O)c1ccc(F)cc1F | 31.8% and 30.2% | 34.8% | 26.4% | 24.1% | 1.48% | 11.9% | 0.26% | 1.55% |
| CCC(C)C(NC(=O)C(C(C)CC)N(C)C(C)=O)C(=O)NC(C(=O)NC(CC(C)C)C(=O)C1(C)CO1)C(C)O (stereo not drawn) [Epoxomicin (BU-4061T)] | 1.56% and 1.91% | 0.91% | 0.3% | 0.71% | 0.14% | 0.17% | 0.15% | 0.14% |
| Cc1cc(N2CCN([C@@H]3CN[C@H](C(=O)N4CCSC4)C3)CC2)n(-c2ccccc2)n1 [Teneligliptin hydrobromide] | 90.4% and 78% | 83.5% | 86.8% | 95.5% | 84.8% | 89% | 94.2% | 91.8% |
| C/C=C(/C)C(=O)OC(=O)/C(C)=C\C [Angelic anhydride] | 98.7% and 106% | 113% | 101% | 101% | 103% | 107% | 102% | 100% |
| Cc1cc(Nc2ncc(Cl)c(Nc3ccccc3S(=O)(=O)C(C)C)n2)c(OC(C)C)cc1C1CCNCC1 [Ceritinib (LDK378)] | 0.29% and 0.22% | 0.14% | 0.2% | 0.23% | 0.06% | 0.11% | -0.03% | 0.01% |
| C=CC(=O)N1CCC[C@@H](n2nc(-c3ccc(Oc4ccccc4)cc3)c(C(N)=O)c2N)C1 [Btk inhibitor 2] | 81.6% and 89.2% | 84.8% | 79.8% | 90.2% | 25.4% | 25.4% | 48.2% | 52.1% |
| COc1cc(OCc2cccc(-c3ccccc3)c2C)cc(OC)c1CN1CCCC[C@H]1C(=O)O [PD-1/PD-L1 inhibitor 1] | 87.3% and 92.7% | 100% | 83.7% | 85.2% | 89.8% | 95.3% | 68.2% | 73.2% |
| O=c1n(CCCN2CCN(c3cccc(Cl)c3)CC2)nc2ccccn12 [Trazodone hydrochloride (Desyrel)] | 102% and 99.9% | 103% | 105% | 109% | 106% | 102% | 106% | 104% |
| CC(C)(C)C#Cc1cc(N(C(=O)[C@H]2CC[C@H](C)CC2)[C@H]2CC[C@H](O)CC2)c(C(=O)O)s1 [Lomibuvir (VX-222, VCH-222)] | 108% and 102% | 107% | 113% | 115% | 109% | 106% | 124% | 120% |
| Cc1ccc(NC(=O)c2ccc(CN3CC[C@H](N(C)C)C3)c(C(F)(F)F)c2)cc1Nc1nccc(-c2cncnc2)n1 [Bafetinib (INNO-406)] | 1.12% and 1.27% | 4.57% | 54.6% | 43.2% | 49.9% | 49% | 23.6% | 30.4% |

| SMILES | cell viability (K562; SRSF2 genotype: SRSF2 P95H/wt) | cell viability (K562; SRSF2 genotype: SRSF2 wt/wt) | cell viability (MARIMO; SRSF2 genotype: SRSF2 P95H/wt) | cell viability (MARIMO; SRSF2 genotype: SRSF2 wt/wt) | cell viability (MOLM14; SRSF2 genotype: SRSF2 P95H/wt) | cell viability (MOLM14; SRSF2 genotype: SRSF2 wt/wt) | cell viability (OCI-AML2; SRSF2 genotype: P95H/wt) | cell viability (OCI-AML2; SRSF2 genotype: wt/wt) |
| --- | --- | --- | --- | --- | --- | --- | --- | --- |
| NC(=O)c1cnccn1 [Pyrazinamide (Pyrazinoic acid amide)] | 107% and 105% | 110% | 104% | 114% | 103% | 105% | 95.6% | 109% |
| CC(=O)OCC1=C[C@@H]2OC(=O)C3=CO[C@@H](O[C@@H]4O[C@H](CO)[C@@H](O)[C@H](O)[C@H]4O)[C@H]1[C@@H]32 [Asperulosid] | 83.4% and 85.5% | 85.5% | 85.2% | 94.3% | 85% | 88% | 88.5% | 113% |
| C/C=C(/C)C(=O)O[C@H]1[C@@H](OC(=O)CC(C)C)c2c(ccc3ccc(=O)oc23)OC1(C)C [Praeruptorin E] | 65.9% and 77.1% | 79% | 57.4% | 53.9% | 69.4% | 76.3% | 25.6% | 52.9% |
| COc1ccc2[nH]c([S@@+]([O-])Cc3ncc(C)c(OC)c3C)nc2c1 [Esomeprazole sodium] | 98.5% and 100% | 94.4% | 98.8% | 99.8% | 97.4% | 90.9% | 96% | 91.8% |
| COc1c(C)c(C(=O)c2ccc(N)c(C(=O)O)c2)n2ccccc12 | 106% and 97.6% | 101% | 102% | 110% | 105% | 108% | 97.6% | 106% |
| Cc1cccc(-c2[nH]c(C(C)(C)C)nc2-c2ccc3c(c2)OCO3)n1 | 63.9% and 60.2% | 47.6% | 61.4% | 63.3% | 84.9% | 83.8% | 52.6% | 50% |
| Nc1nc(F)nc2c1ncn2[C@@H]1O[C@H](CO)[C@@H](O)[C@@H]1O [Fludarabine (Fludara)] | 102% and 107% | 100% | 64.5% | 77.6% | 65.7% | 82.8% | 4.58% | 5.52% |
| Cc1cc(NS(=O)(=O)c2ccc(N)cc2)no1 [Sulfamethoxazole sodium] | 107% and 94.7% | 100% | 101% | 110% | 102% | 104% | 93.1% | 109% |
| Cc1[nH]c2ccccc2c1CCNCc1ccc(/C=C/C(=O)NO)cc1 [Panobinostat (LBH589)] | 1.37% and 8.1% | 2.36% | 3.16% | 7.58% | 0.67% | 0.53% | 1.13% | 1.48% |
| Nc1ncnc2c1ncn2[C@@H]1O[C@H](CO)[C@@H](O)[C@@H]1O [Vidarabine (Vira-A)] | 94.6% and 101% | 97% | 89.9% | 93.4% | 92.5% | 96.1% | 101% | 102% |
| O=C(c1ccc(F)cc1)N1CCCC(c2nc(-c3ccc(F)cc3)no2)C1 (stereo not drawn) | 75.7% and 78.6% | 76.6% | 66% | 73.9% | 80.1% | 84.1% | 64.8% | 72.7% |
| Cc1nccn1CC1CCc2c(c3ccccc3n2C)C1=O (stereo not drawn) [Ondansetron Hydrochloride Dihydrate] | 95.8% and 94.2% | 91.5% | 95.9% | 108% | 97.4% | 97.4% | 88.6% | 99.1% |
| Cn1c(O)c(C2=c3ccccc3=NC2=O)c2ccccc21 [Meisoindigo] | 22.4% and 19.2% | 43.4% | 0.73% | 0.66% | 0.36% | 0.48% | 0.36% | 0.46% |
| CCCC[S+]([O-])c1sc2nc(-c3cccs3)cc(-c3ccccc3)c2c1N (stereo not drawn) | 94.5% and 97% | 92.9% | 95% | 109% | 103% | 99.4% | 98.7% | 98.8% |
| Cc1cc(C(O)=C2C(=O)C(=O)N(CCCN3CCOCC3)C2c2ccncc2)ccc1OCc1ccccc1 (stereo not drawn) | 96.1% and 98.6% | 102% | 93.9% | 92.6% | 107% | 96.5% | 103% | 94.2% |
| Nc1ncnc2c1ncn2C1OC(COP(=O)(O)OP(=O)(O)O)C(O)C1O (stereo not drawn) | 111% and 110% | 107% | 91.2% | 90.7% | 101% | 95% | 96.3% | 99.9% |
| O=P(O)(O)Oc1cccc2ccccc12 [1-Naphthyl phosphate potassium salt] | 104% and 95% | 97.8% | 87.5% | 107% | 91.7% | 104% | 83.9% | 91.1% |
| CCCCC(=O)N(Cc1ccc(-c2ccccc2-c2nnn[nH]2)cc1)[C@H](C(=O)O)C(C)C [Valsartan (Diovan)] | 102% and 98.1% | 105% | 102% | 112% | 104% | 106% | 101% | 112% |
| O=C(O)CCCc1ccccc1 [Sodium Phenylbutyrate] | 110% and 98.8% | 105% | 100% | 109% | 96.9% | 102% | 94.8% | 100% |
| COc1cccc2c1C(=O)c1c(O)c3c(c(O)c1C2=O)CC(O)(C(=O)CO)CC3OC1CC(N)C(O)C(C)O1 (stereo not drawn) [Doxorubicin (Adriamycin) HCl] | 4.96% and 11.8% | 6.38% | 5.57% | 2.71% | 1% | 0.45% | 2.05% | 12.5% |
